Results on eight compounds are retold here after PubChem BioAssay (NCATS).

Where “and” joins values, the source holds several entries; their conditions need not be identical. Equal values may be shown once. Records with an inconclusive call do not appear. Calls of active or inactive are those of the source. Unless noted, calls come from the whole dose curve; as a rule, active = well fitted curve in the direction sought with a large enough effect; inconclusive = small, poorly fitted or top-dose-only effect, or another doubt; inactive = no such curve, though single readings can be large; an effect the other way counts as inactive or inconclusive.

Test [1] in a line: Cell Proliferation Assay Versus the ED40515 IL2 Independent ATL cell lines (AID 1053194; calls by dose curve). The settings on record: ED40515 IL2-independent ATL cells. An outline of the steps: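 CellTiter-Glo luminescence, read after 15 min at RT, gave viability of IL-2-free ED40515 cells (1000/well, RPMI plus 5% FBS) following 48 h drug exposure at 37C. Control wells held DMSO or 9.2 uM bortezomib.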

Test [2] in a line: Cell Proliferation Assay Versus the ED40515 IL2 Dependent ATL cell lines (AID 1053195; calls by dose curve). The settings on record: ED40515 IL2-dependent ATL cells. An outline of the steps: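 CellTiter-Glo luminescence (15 min, RT) measured viability after 48 hours at 37C; cells were ED40515 +IL2, 1000/well, in phenol red-free RPMI with 5% FBS. Controls: DMSO and 9.2 uM bortezomib.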
Test [3] in a line: High-throughput drug toxicity screening in the BPDCN cell line Gen2.2 (AID 1224824; call rule not given here;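 note: cells exposed to compounds for 48 h before reading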). The settings on record: Gen2.2 BPDCN cells; at 45.8 µM (top of the series) unless noted. An outline of the steps: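 Gen2.2, 500 cells/well, phenol red-free RPMI/10% FBS/Pen-Strep; 48 h cpd, 37 °C/5% CO2; CTG lum, 15 min RT. Norm: DMSO = 100%, bortezomib 9.2 uM final = 0%.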
Test [4] in a line: High-throughput drug toxicity screening in the BPDCN cell line Cal-1 (AID 1224825; call rule not given here). The settings on record: Cal-1 BPDCN cell viability, qHTS; at 45.8 µM (top of the series) unless noted. An outline of the steps: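 Percent activity derived from CellTiter-Glo luminescence, scaling DMSO to 100% and 9.2 uM final bortezomib to 0%. BPDCN Cal-1 cells (500/well, RPMI plus 10% FBS) incubated with compounds 48 hours at 37C before reading.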
For orientation: In qHTS, concentration-response curves come from the screen itself.

The nature of test [5]: qHTS assay for measurement of the activity of small molecule inhibitors on Zika virus induced Caspase-3 activity in human iPSC derived neural progenitor cells (hNPCs) (AID 1224857). Note: % of control where 0% means no effect; nearly all actives have a fitted effect of over 65% in size. Particulars: hNPCs ZIKV-induced caspase-3/7, Caspase-Glo luminescence, 6 h; series mostly up to 45.7 µM. An outline of the steps: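 Pretreat hNPCs with compound 1 h; infect ZIKV 2 FFU/cell; 6 h 37 C, 5% CO2; Caspase-Glo 3/7, 30 min RT; luminescence; normalize to no-virus and virus-only wells.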

The nature of test [6]: qHTS assay for measurement of the activity of small molecule inhibitors on Zika virus induced Caspase-3 activity in human astrocytoma cells (AID 1224859).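 Note: plate controls were ZIKV-infected untreated cells for no effect and uninfected cells for full effect.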 The settings on record: SNB-19 ZIKV-induced caspase-3/7, luminescence, 6 h; series mostly up to 45.7 µM. An outline of the steps:
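Human SNB-19 astrocytoma cells in RPMI 1640 with 10% FBS receive compound one hour ahead of Zika virus at 2 FFU/cell. After 6 h infection, caspase-3/7 activity is detected by Caspase-Glo luminescence.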

The nature of test [7]: qHTS Screen of the MIPE 4.0 Collection Against Ewings Sarcoma (RDES) (AID 1259252). Note: nearly all actives have a fitted effect of over 35% in size. Note: potency is the fitted concentration of half-maximal effect. Particulars: RD-ES Ewing sarcoma viability, CellTiter-Glo, 48 h; series mostly up to 45.8 µM. An outline of the steps:
(§1)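 Cells plated in serum-containing RPMI (5% FBS) and treated with compound dilutions for 48 h. Readout luminescent viability; normalization relied on vehicle (no inhibition) and media-only columns (full inhibition).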

The nature of test [8]: qHTS Screen of the MIPE 4.0 Collection Against Ewings Sarcoma (TC71) (AID 1259253). Note: nearly all actives have a fitted effect of over 40% in size. Note: potency is the fitted concentration of half-maximal effect. Particulars: TC71 Ewing sarcoma viability, CellTiter-Glo, 48 h; series mostly up to 45.8 µM. An outline of the steps:
as §1

A short description of test [9]: qHTS Screen of the MIPE 4.0 Collection Against Ewings Sarcoma (EW8) (AID 1259255).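 For viability: 100% = DMSO-treated cells and 0% = medium-only wells without cells.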 Note: nearly all actives have a fitted effect of over 35% in size. Note: potency is the fitted concentration of half-maximal effect. Particulars: EW8 Ewing sarcoma viability, CellTiter-Glo, 48 h; series mostly up to 45.8 µM. An outline of the steps: as §1
Test [10] can be described thus: qHTS Screen of the MIPE 4.0 Collection Against Ewings Sarcoma (TC32) (AID 1259256). Note: nearly all actives have a fitted effect of over 45% in size. Note: potency is the fitted concentration of half-maximal effect. The settings on record: TC32 Ewing sarcoma viability, CellTiter-Glo, 48 h; series mostly up to 45.8 µM. An outline of the steps:
as §1

A short description of test [11]: Identifying Small Molecule Inhibitors of Pancreatic Cancer Stem Cells (SN12C, Adherent) (AID 1259358).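 Note: cell survival measured after 48 h of compound exposure.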 Note: potency is the fitted concentration of half-maximal effect. The settings on record: viability/growth inhibition; series mostly up to 46.1 µM. An outline of the steps: (§2)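 Pre-formed 14-day tumor spheroids or adherent cells dosed and incubated 48 h, 37C, 5% CO2. Viability assessed by CellTiter-Glo.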
A short description of test [12]: Identifying Small Molecule Inhibitors of Pancreatic Cancer Stem Cells (Panc1, Spheroid) (AID 1259359).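 Note: potency is the fitted concentration of half-maximal effect; compound exposure lasted 48 h before reading.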 The settings on record: Panc1 spheroid cancer stem cell viability; series mostly up to 46.1 µM. An outline of the steps: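 Endpoint: ATP-based luminescence, 48 h drug exposure. Bortezomib at 9.2 uM final as full-kill control; DMSO vehicle as negative control; activity normalized between vehicle and cell-free wells.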

Test [13] in a line: Identifying Small Molecule Inhibitors of Pancreatic Cancer Stem Cells (SN12C, Spheroid) (AID 1259360).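 For viability (% of control): 100% = DMSO-treated cells and 0% = wells without cells.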 Note: potency is the fitted concentration of half-maximal effect. Particulars: Potency: SN12C spheroid viability; series mostly up to 46.1 µM. An outline of the steps:
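Spheroids grown 14 days in stem cell media on hydrogel-coated nonadherent plates; 2D lines seeded directly. Compounds added after 4 h attachment, 48 h at 37C, 5% CO2; CellTiter-Glo luminescence normalized to DMSO (no inhibition) and no-cell wells (full inhibition).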

Test [14] in a line: P-glycoprotein substrates identified in KB-8-5-11 adenocarcinoma cell line, qHTS therapeutic library screen (AID 1346987). Note: nearly all actives have a fitted effect of over 65% in size. Note: potency is the fitted concentration of half-maximal effect. Particulars: KB-8-5-11 (P-gp overexpressing) viability, CellTiter-Glo, 72 h; series mostly up to 44.5 µM. An outline of the steps:
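Compounds are pinned in dose-response onto KB-8-5-11 cells (500 cells/well, colchicine-free medium) and left 72 h at 37 degree C. CellTiter-Glo luminescence then yields AC50 values.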

The nature of test [15]: Identifying Small Molecule Inhibitors of Pancreatic Cancer Stem Cells (A278, Adherent) (AID 1259361).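 For viability (% of control): 100% = DMSO-treated cells and 0% = cell-free media-only wells.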 Note: nearly all actives have a fitted effect of over 35% in size. Particulars: series mostly up to 46.1 µM. An outline of the steps:
as §2

Test [16] in a line: Identifying Small Molecule Inhibitors of Pancreatic Cancer Stem Cells (Panc1, Adherent) (AID 1259362).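 Note: compound exposure lasted 48 h before the viability read; plate controls were DMSO-treated cells for no effect and cell-free media wells for full effect.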 The settings on record: Potency: viability; series mostly up to 46.1 µM. An outline of the steps: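 Cytotoxicity read by CellTiter-Glo luminescence after 48 h compound exposure at 37C; percent activity scaled between DMSO-treated cells and cell-free wells. Spheroid formats used cells pre-formed 14 days in stem cell media on hydrogel.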

A short description of test [17]: qHTS assay to identify small molecule inhibitors of chordoma cells - UCH-1 (AID 1259355). Note: % is set by controls: 0 for no effect and ±100 for the full control effect; nearly all actives have a fitted effect of over 55% in size. The settings on record: UCH-1 chordoma viability, CellTiter-Glo, 48 h, combination, with auranofin plus four topoisomerase inhibitors; series mostly up to 46.1 µM. An outline of the steps: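 800 cells/well, overnight attach; compounds pinned at 15 concs, then auranofin/camptothecin/doxorubicin/rubitecan/topotecan combo added; 48hr 37 C, 5% CO2; CellTiter-Glo, 30min RT, luminescence.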

The nature of test [18]: qHTS assay to identify small molecule inhibitors of chordoma cells - UCH-2 (AID 1259356). Note: % is set by controls: 0 for no effect and ±100 for the full control effect. Particulars: UCH-2 chordoma viability, CellTiter-Glo ATP luminescence, 48 h; series mostly up to 46.1 µM.
Test [19] in a line: P-glycoprotein substrates identified in KB-3-1 adenocarcinoma cell line, qHTS therapeutic library screen (AID 1346986). Note: nearly all actives have a fitted effect of over 60% in size.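 Note: potency is the fitted concentration of half-maximal effect; potency is for cytotoxicity meaning loss of cell viability.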 Particulars: KB-3-1 parental cells viability, CellTiter-Glo, 72 h; series mostly up to 44.5 µM. An outline of the steps: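 Viability read by CellTiter-Glo after 72 h compound exposure in dose-response of KB-3-1 and KB-8-5-11 (P-gp-high) cells. Hits needed AC50 < 10 uM, >50% maximum response and curve class -1.1 to -2.4. Cherry-picks retested ± tariquidar, including pcDNA/MDR-19 HEK-293 pair.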

Consider `COc1ccc(-c2ccc3c(N4CCOCC4)nc(N4C[C@@H](C)O[C@@H](C)C4)nc3n2)cc1CO`, for which the Potency in [1] was 0.59 µM (active); in test [2], 1.48 µM (active); in test [7], 0.526 µM (active); in [8], 0.833 µM (active); in test [9], 0.662 µM (active); in test [10], 0.59 µM (active). Also, the Potency in [11] is 0.235 µM (active); in [12], 1.05 µM (active); in [13] it was 0.372 µM (active); in [14] it was 296 nM (active). The cell viability, % of control (lower = more cytotoxic) in test [3] worked out at 19.2%. Besides, in test [4], the viability (% of control) was determined as 12.6%. Further, the Potency result in test [5] and in [6] was “inactive” each time.
`CNC(=O)c1ccc(N2C(=S)N(c3ccc(C#N)c(C(F)(F)F)c3)C(=O)C2(C)C)cc1F`: the Potency in test [1] was 23.5 µM (active). In test [3], the cell viability, % of control (lower = more cytotoxic) came out at 185%. Also, the viability (% of control) in test [4] was 112%. In addition, the Potency entry in [5], in test [6], in test [7], in test [8], in test [9] and in [10] was “inactive” throughout. Further, the Potency entry in test [11], in test [16] and in test [14] was “inactive” each time. For the same compound, in test [15], the IC50 (viability decrease) was 23.5 µM (active).
In the case of `CCCc1nc2c(C)cc(-c3nc4ccccc4n3C)cc2n1Cc1ccc(-c2ccccc2C(=O)O)cc1`, in test [1], the Potency was 37.2 µM (active). The cell viability, % of control (lower = more cytotoxic) in test [3] amounted to 126%. Besides, in test [4], the viability (% of control) came out at 103%. Also, the Potency entry in test [5], in test [6], in test [17], in test [11], in test [13] and in test [16] was “inactive” each time. Further, the Potency result in [14] was “inactive”. The IC50 (viability decrease) result in test [15] is “inactive”.
With `CCC(C)n1ncn(-c2ccc(N3CCN(c4ccc(OC[C@H]5CO[C@](Cn6cncn6)(c6ccc(Cl)cc6Cl)O5)cc4)CC3)cc2)c1=O` (some centres undefined), the Potency in [1] was 10.5 µM (active). In addition, the cell viability, % of control (lower = more cytotoxic) in test [3] was found to be 92.6%. For the same compound, in test [4], the viability (% of control) was determined as 93.9%. The Potency result in [5], in test [8], in [9], in test [10], in test [11] and in test [16] was “inactive” each time. Besides, in test [14], the Potency entry was “inactive”. Also, the call in test [18] was inactive. Besides, the IC50 (viability decrease) in [15] is 5.9 µM (active).
As for `CC[C@@H](C)[C@H](NC(=O)[C@H](CC1CCCCC1)NC(=O)c1ccno1)C(=O)N1CCC2(CCc3ccccc32)CC1`, the Potency is 10.5 µM (active) in test [1] and 11.8 µM (active) in test [13]. In test [3], the cell viability, % of control (lower = more cytotoxic) was 168%. Further, the viability (% of control) in [4] came out at 111%. Moreover, the Potency result in test [6], in test [7], in [9], in test [11] and in test [14] was “inactive” in each case.
For the compound `NC(=O)c1ccc(-c2nc(-c3ccc4c(c3)OCCO4)c(-c3ccccn3)[nH]2)cc1`, the Potency in test [1] is 20.9 µM (active). The cell viability, % of control (lower = more cytotoxic) in [3] was found to be 607%. Besides, the viability (% of control) in test [4] came out at 102%. Besides, the Potency result in test [5], in [6], in [11] and in test [14] was “inactive” each time.
Take `Cc1ccc(-n2nc(C(C)(C)C)cc2NC(=O)Nc2ccc(OCCN3CCOCC3)c3ccccc23)cc1`: the Potency in test [1] was 26.4 µM (active); in test [7] it was 29.6 µM (active); in test [8], 20.9 µM (active); in test [10], 20.9 µM (active). In addition, the cell viability, % of control (lower = more cytotoxic) in [3] was 240%. In addition, in test [4], the viability (% of control) came out at 64.8%. The IC50 (viability decrease) in test [15] is 18.7 µM (active). In addition, the Potency entry in test [19] was “inactive”.
Take `CO[C@@H]1[C@H](N(C)C(=O)c2ccccc2)C[C@H]2O[C@]1(C)n1c3ccccc3c3c4c(c5c6ccccc6n2c5c31)C(=O)NC4`: the Potency in test [1] was 0.743 µM (active); in test [19], 1.3 µM (active); in [14], 1.48 µM (active) and 1.3 µM (active). In addition, the cell viability, % of control (lower = more cytotoxic) in test [3] was 21.1%. The viability (% of control) in test [4] is 14.1%.
